Only some compounds are listed: those with a hit (about 11% of all), similar ones and a draw of the others.
HPGD inh: HPGD (human) dehydrogenase inhibition; P15428; 150,000 compounds, 4.3% hits; Potency, µM, for the others: top-dose activity change, negative = inhibition, usual class: inhibitors; purified HPGD, NADH fluorescence kinetic, PGE2 substrate; AID 894; active = well fitted inhibition curve with a large enough effect, not every such curve was filed as active; inconclusive = small, poorly fitted or top-dose-only effect, or another doubt; inactive = no such curve, though single readings can be large or run the other way; note: potency is the fitted concentration of half-maximal effect
Target sequence (P15428 whole entry, looked up): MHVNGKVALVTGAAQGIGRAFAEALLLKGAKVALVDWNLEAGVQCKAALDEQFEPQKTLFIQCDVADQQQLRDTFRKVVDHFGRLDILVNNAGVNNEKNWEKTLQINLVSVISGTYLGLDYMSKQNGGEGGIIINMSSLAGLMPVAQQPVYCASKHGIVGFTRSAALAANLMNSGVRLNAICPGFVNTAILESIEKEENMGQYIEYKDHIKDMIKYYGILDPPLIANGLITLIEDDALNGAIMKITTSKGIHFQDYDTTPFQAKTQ
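20 nM HPGD preincubated 15 min at room temperature with compound in 50 mM Tris-HCl pH 8, 0.01% Tween 20. Started with 1 mM NAD+ and 30 uM prostaglandin E2; NADH fluorescence (360/450 nm) read 5 times over 30-s intervals, last minus first.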
PNC inhibitor: perinucleolar compartment assembly inhibition; PC3M PTB-GFP, PNC prevalence imaging, 16 h; stronger effect = lower value; activity change (PNC), negative = inhibition, % at 10 µM; 140,000 compounds, 3.1% hits; AID 2417;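 active = readout at or below -70, meaning at least 70% loss of cells showing the perinucleolar compartment, a nuclear body marking cancer cells; inconclusive = readout between -30 and a set limit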;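 note: plate controls were DMSO wells for no effect and camptothecin positive control wells for full effect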
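Compounds are pinned in duplicate onto adhered PC3M cells stably expressing GFP-tagged PTB and incubated 16 h at 37 C. Cells are then fixed, nuclei stained with Hoechst, and PNC-positive cells counted.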
IMPase Li cell: cell-permeable IMPase inhibitors with lithium potentiation. CHO-M1 cells, IP1 TR-FRET (IP-One), carbachol + lithium. AID 1457. 210,000 compounds, 0.35% hits. Potency, µM (top dose mostly 59.4 µM), for inactives: at the top dose activity, negative = IMPase inhibition, actives largely listed as inhibitors;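 note: IP1 builds up when IMPase is blocked and the TR-FRET signal falls; potency is the fitted concentration of half-maximal effect; plate controls were basal vehicle for no effect and high inhibitor control for full effect; nearly all actives have a fitted effect of over 50% in size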
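CHO cells stably expressing M1 receptor (2000/well, cultured 16–30 h) treated 30 min at 37C with compound plus low lithium. Cytosolic IP1 by TR-FRET (665/620 ratio and 620 channel) after 10 min lysis; AC50 by Hill fit.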
IMPase cell inh: cell-permeable inhibitors of inositol monophosphatase (IMPase) | inhibition (IP1 accumulation), % at 46.1 µM | 120,000 tested, under 10 active | P97697 | CHO-M1 cells, IP1 accumulation, HTRF TR-FRET ratio; active = well fitted curve in the direction sought with a large enough effect in the signal ratio, not every such curve was filed as active; inconclusive = small, poorly fitted or top-dose-only effect, or a change in a side signal; inactive = no such curve, though single readings can be large or run the other way; the % refers to the signal ratio;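 note: cells stimulated with carbachol in lithium chloride buffer; plate controls were DMSO basal wells for no effect and reference inhibitor wells for full effect; higher means more IMPase inhibition seen as more IP1 and lower FRET ratio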
Target sequence (P97697 whole entry, looked up): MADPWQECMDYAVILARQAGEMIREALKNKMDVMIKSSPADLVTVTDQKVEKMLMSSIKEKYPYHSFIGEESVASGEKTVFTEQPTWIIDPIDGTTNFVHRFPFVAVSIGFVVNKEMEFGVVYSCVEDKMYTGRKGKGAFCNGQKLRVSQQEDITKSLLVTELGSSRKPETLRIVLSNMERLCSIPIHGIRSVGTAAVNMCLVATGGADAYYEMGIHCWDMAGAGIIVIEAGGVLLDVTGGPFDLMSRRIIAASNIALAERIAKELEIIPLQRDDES
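CHO-M1 cells (CHO stably expressing M1 receptor), compound up to 46 uM final, stimulated with carbachol (50 uM as added) in buffer with 50mM LiCl, pH 7.4, 30 min at 37C. Cytosolic IP1 read by TR-FRET; AC50 from Hill fits.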
ALOX12 inhib: 12-hLO (ALOX12) enzyme inhibition. 150,000 compounds, 0.12% hits. purified 12-hLO, xylenol orange hydroperoxide absorbance. Potency, µM (highest dose often 57.1 µM), inactives show at the highest dose activity change, negative = inhibition, most hits filed as inhibitors. P18054; note: potency is the fitted concentration of half-maximal effect; nearly all actives have a fitted effect of over 55% in size
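Purified human 12hLO (150 nM final) was preincubated with compounds for 15 min at room temperature in 25 mM Hepes pH 7.0, 0.01% Triton X-100, then reacted with 40 uM arachidonic acid for 30 min. Hydroperoxide was detected with ferrous iron/xylenol orange.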
ALDH1A1 block: inhibitors of human aldehyde dehydrogenase 1A1 | P00352 | Purified ALDH1A1, NADH fluorescence, propionaldehyde substrate | Potency, µM (top dose mostly 75.3 µM), without a hit: at the highest dose activity, negative = inhibition, hits mostly inhibitors | 220,000 compounds, 7.3% hits | AID 1030; active = well fitted inhibition curve with a large enough effect, not every such curve was filed as active; inconclusive = small, poorly fitted or top-dose-only effect, or another doubt; inactive = no such curve, though single readings can be large or run the other way;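 note: potency is the fitted concentration of half-maximal effect; plate controls were no enzyme wells and a reference inhibitor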
* = called active by the depositor; ? = inconclusive; . = not tested or not shown; [ ] = dose if it differs, or a comment. Unless noted, calls come from the whole dose curve; as a rule, active = well fitted curve in the direction sought with a large enough effect; inconclusive = small, poorly fitted or top-dose-only effect, or another doubt; inactive = no such curve, though single readings can be large; an effect the other way counts as inactive or inconclusive. Unless noted, % is set by controls: 0 for no effect and ±100 for the full control effect.

SMILES	HPGD inh	PNC inhibitor	IMPase Li cell	IMPase cell inh	ALOX12 inhib	ALDH1A1 block
CN(C)CCN1C(=O)c2ccccc2N(C)c2ccccc21	.	.	-5.9%	.	.	-1.3%
COc1ccc(C(=O)N/N=C2\CCc3ccccc32)cc1OC	.	.	11.1%	.	.	2.2%
COc1cc(CNc2ccc(N3CCCC3)cc2)cc(Cl)c1OC	.	.	26.3%	.	.	?
C(=N\n1cnc2ccccc21)/c1cccnc1	-6.2%	7.3	6.1%[38.3 µM]	0.3	8.5%	0.6%
CC(=O)c1ccc(NC(=S)Nc2ccn(Cc3ccc(Br)cc3)n2)cc1	.	.	10.6%	.	.	?
O=C(NC1CCCC1)C(c1cccnc1)N(C(=O)c1csnn1)C1CCCC1 (stereo unspecified)	4.8%	5.7	6.1%	-0.2	8.6%	?
COc1ccc(C2CC(=O)C3=C(C2)Nc2ncnn2C3c2ccccc2)cc1 (stereo unspecified)	-13.8%	-107.1*	17.9%[38.3 µM]	-1.7	-5.4%	?
CCOC(=O)c1sc(NC(=O)c2cc(-c3ccccc3C)nc3ccccc23)c(C#N)c1C	15.8µM*	?	27.7%[38.3 µM]	3.2	-3.9%	8.91µM*
O=C(O)c1ccc(Cl)cc1Cl	-11.0%	.	8.7%	.	2.4%	-9.3%
CC(Cc1ccccc1)C(=O)NCCc1c[nH]c2ccccc12 (stereo unspecified)	-29.6%	.	8.1%	.	-6.5%	?
O=C(O)[C@H]1CCCC[C@@H]1c1c2ccc(=O)c(O)c-2oc2c(O)c(O)ccc12	4.47µM*	.	2.0%	.	-14.5%[11.4 µM]	-9.0%[13.5 µM]
COc1ccc(C2Sc3nncn3N2Cc2ccc(C#N)cc2)cc1 (stereo unspecified)	-7.0%	15.3	-7.2%[38.3 µM]	-11.0	2.4%	10µM*
CCN(CC)c1ccc(/C=C2\CCC(/C=C(\C#N)C(=O)Nc3ccccc3F)=C2N2CCOCC2)cc1	11.2µM*	48.2	19.2%	5.9	-1.9%	?
Cc1noc(C)c1C(=O)N1CCN(CCc2ccccc2)CC1	-2.3%	-102.2*	22.1%[38.3 µM]	1.9	-5.3%	-44.3%
COc1cccc(/C=N/n2c(-c3ccco3)nc3ccccc3c2=O)c1	-13.1%	-28.5	19.6%	7.0	3.2%	?
N#CCSc1nc2cc(C(=O)N3CCCC3)ccc2c(=O)n1Cc1ccccc1	-12.6%	-5.5	?	-1.9	-13.6%	2.82µM*
Cc1nn(Cc2ccccc2)c(Cl)c1C(=O)OC(C)C#N (stereo unspecified)	.	.	-0.7%	.	.	22.4µM*
COCCN(C(=O)Cn1nnc2ccccc21)C(C(=O)NC1CCCC1)c1ccc(OC)cc1OC (stereo unspecified)	0.9%	-87.8*	4.6%	?	1.7%	-2.1%
Cc1ccc(C)c(NC(=O)c2cc3c([nH]c4ccccc43)c(C)n2)c1	-16.5%	13.2	11.2µM*	4.8	13.7%	-4.2%
COC(=O)c1ccccc1Nc1cc(C)nc2nc(C)nn12	1µM*	25.0	7.6%	.	-4.5%	22.3%
O=C(CSc1ccc(-c2ccco2)nn1)NCc1ccc(F)cc1	-14.2%	-15.3	-24.7%	?	-2.2%	?
COc1ccc(N(CC(=O)N2CCCCC2)S(=O)(=O)c2ccc(OC)c(OC)c2)cc1	.	.	.	-6.3	.	.
COc1cccc(C2C(C(N)=O)=C(C)Nc3ncnn32)c1 (stereo unspecified)	.	.	.	2.6	.	.
Cc1cccc(COCC(Cc2ccccc2)N2CCN(C(=O)c3ccc(C(F)(F)F)cc3)CCC2=O)c1 (stereo unspecified)	-17.3%	-80.2*	8.2%	.	-3.9%	-2.6%
Cc1[nH][nH]c(=O)c1C(c1ccc(-c2cccc(C(=O)O)c2)o1)c1c(C)[nH][nH]c1=O	.	.	14.2%	.	.	?
CC1(C)CC(=O)C(C2C3=C(CC(C)(C)CC3=O)Oc3ccccc32)=C(O)C1 (stereo unspecified)	-7.7%	?	0.7%[38.3 µM]	0.1	0.1%	28.2µM*
N[C@@](CCc1ccccc1)(C(=O)O)c1ccccc1	-5.4%	.	2.2%	.	2.4%[11.4 µM]	2.9%[13.5 µM]
COC(=O)/C(=C1\OC(=O)C(c2ccccc2)C1=O)c1ccccc1 (stereo unspecified)	-12.6%	.	5.7%	.	1.3%	-6.4%
COCCn1nnnc1C(c1ccc(OC)cc1OC)N1CCN(c2ccccc2F)CC1 (stereo unspecified)	.	12.5	.	6.0	-8.2%	-9.0%
S=C(c1ccc(-c2ccc(Cl)cc2Cl)o1)N1CCCC1	.	.	.	.	.	3.98µM*
